Test [1] deals with Aerobactin synthetase IucA (Klebsiella pneumoniae). The experiment in a line: inhibition of K. pneumoniae IucA enzyme – biochemical, Tocris library, absorbance (AID 1345561; call rule not given here;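 further: 100% = enzyme without compound and 0% = no enzyme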). To be noted: purified IucA enzyme assay, absorbance (OD) read-out; stronger effect = lower value;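 tested at 8 µM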.
A short description of test [2]: viability loss with induced miR-34 in A549 – imaging, A549 dox-inducible miR-34, nuclei and caspase counts, primary screen (AID 1347080;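 active means compounds whose cell count with miR-34 switched on is under 0.7 times the count with it off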). The conditions noted are these: A549 miR-34 inducible, Hoechst nuclei count, 48 h.
Test [3] is described as follows: chitosan synthesis blockers in C. neoformans – flow cytometry, Cibacron Brilliant Red staining (AID 1347148; call rule not given here;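 further: compound exposure lasted three days at 37 degrees C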). The conditions noted are these: Cryptococcus neoformans chitosan, stronger effect = lower value; at 10 µM unless noted. A general note: A flow cytometer gives signals particle by particle.
A short description of test [4]: galactose survival enhancers in mitochondrial complex I cybrids – cell-based, galactose medium, ATP luminescence, primary screen (AID 1645843;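 active means z-score of at least 1.8 in each of two replicates, scored against plate mean and spread of sample wells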;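 further: positive z means more ATP and so rescue of galactose-driven cybrid death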). To be noted: complex I mutant cybrid cells, 72 h, stronger effect = higher value.
Test [5] is described as follows: blockers of cellular phospholipid synthesis – cell-based, LOPAC library, screen 4, primary screen (AID 1347384; call rule not given here). To be noted: animal cells, phospholipid biosynthesis inhibition screen; at 10 µM.
The nature of test [6]: compounds altering circadian rhythm period length – cell-based, LOPAC library, luminescence reporter (AID 2774; call rule not given here;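 further: values are relative to mean of DMSO wells on each plate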). To be noted: circadian reporter cells, at 7 µM, actives lie on both sides.
The subject of test [7] is Hepatitis C virus NS3 helicase. The experiment in a line: blockers of NS3h binding to ssDNA – biochemical, fluorescence polarization, LOPAC1280 library, primary screen (AID 687035; in the data active means inhibition above about 37%). To be noted: Purified HCV NS3 helicase, Cy5-dT15 ssDNA binding fluorescence polarization; stronger effect = higher value; concentration not given here. A general note: Polarisation of emitted light reports the rotation of a fluorescent probe.

A short description of test [8]: compounds altering Cy5-DNA-NS3h complex signal – biochemical, LOPAC1280, artefact control for HCV NS3 helicase inhibitor project (AID 687037; call rule not given here). To be noted: Cy5-DNA-NS3h complex fluorescence interference counterscreen. Background: A counterscreen serves to expose hits that act by an unwanted route or on another target.
A short description of test [9]: compounds altering HSF1 focus formation in cells – imaging, Selleck Cancer Library (AID 1347162; in the data active means plate-normalised HSF1 focus index below about 0.46). The conditions noted are these: human cells, HSF1 nuclear foci imaging, at 10 µM; SSMD: measured here: HSF1 foci SSMD mean; cell count: measured here: cell number; plate-normalised HSF1 focus index: stronger effect = lower value.
Test [10] can be described thus: MELAS cybrid and Rieske KO viability enhancers – cell-based, MELAS cybrids, Rieske KO mouse fibroblasts, CellTiter-Glo, primary screen (AID 1508586;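 active means mean z-score across replicates of 1.96 or higher in either the MELAS or the Rieske mutant cell line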;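 further: z relative to plate mean and SD of compound and empty wells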). The conditions noted are these: low glucose.
Test [11] is described as follows: drug combination growth inhibition, ovarian cancer – cell-based, oncology-focused library, rucaparib conditional, profiling panel (AID 1508598). The conditions noted are these: patient-derived ovarian cancer cells, CellTiter-Glo viability, 144 h, stronger effect = lower value.
The mark [12] stands for this setting: stronger effect = lower value, cell number ratio, induced over uninduced.
Where [13] appears, read: measured here: relative caspase fold change +Dox/-Dox.
Where [14] appears, read: measured here: total cells with miR-34 induction, stronger effect = lower value.
The mark [15] stands for this setting: measured here: total cells without miR-34 induction.

Several values for one entry are separate records, joined by “and”; a condition that tells them apart may be missing. Equal values may be shown once. Activity calls are given as the source filed them.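 How the source made its calls, unless noted: active means normalized viability below 100% at a tested concentration; inactive means the rest.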

For the molecule `O=C(NCCCCCCNC(=O)ON=C1CCCCC1)ON=C1CCCCC1`, in test [1], the remaining activity was 126% (inactive). In addition, the fold change in [2] (setting [12]) is 0.722 (inactive) and 0.829 (inactive); in test [2] (setting [13]), 1.07 and 1.04. The cell count in test [2] (setting [14]) was 3570 and 6850; in test [2] (setting [15]) it was 4940 and 8260. Further, the fold fluorescence in test [3] is 7.89 [at 126.7 µM] (inactive). The z-score in test [4] was -0.255 (inactive).

`COc1ccc(Br)cc1S(=O)(=O)NC(=O)/C=C/c1ccccc1Cc1ccc2ccccc2c1`: the remaining activity in test [1] was 102% (inactive). In addition, the fold change in [2] (setting [12]) is 1.05 (inactive) and 0.853 (inactive); in [2] (setting [13]), 1.89 and 2.15. Also, the cell count in test [2] (setting [14]) is 9590 and 8680; in test [2] (setting [15]), 9110 and 10200. Besides, in [5], the molecule was called inactive. Moreover, the z-score in [4] is 0.395 (inactive) and 0.085 (inactive).

With `Cn1cc(C2=C(c3ccc(Cl)cc3Cl)C(=O)NC2=O)c2ccccc21`, the period change in [6] was 0.025 h (inactive). Further, in [7], the inhibition was -3% (inactive). Also, the fluorescence ratio (interference) in test [8] is 1 (inactive). Further, the remaining activity in test [1] is 92.7% (inactive). The fold change in [2] (setting [12]) is 0.99 (inactive) and 0.96 (inactive) and 1.01 (inactive); in [2] (setting [13]), 1.07 and 0.76 and 0.707. The cell count in [2] (setting [14]) is 4090 and 5760 and 2500; in test [2] (setting [15]) it was 4130 and 6000 and 2470; in test [9], 7820. This molecule also gave an SSMD in test [9] of 1.42. Also, in test [9], the plate-normalised HSF1 focus index is 1.09 (inactive). The call in [5] was inactive. Moreover, the z-score in test [10] (MELAS cybrid survival, CellTiter-Glo 48 h, stronger effect = higher value) was -0.394 (inactive); in test [10] (Rieske KO mouse fibroblast survival, CellTiter-Glo 72 h), 0.82; in [4], 1.59 (inactive) and 0.305 (inactive). For the same molecule, the viability was 106% (inactive) in test [11] (at 0.000305 µM, OCI-C5x cells, with rucaparib 10 µM, 100% = cells with rucaparib alone); 117% (inactive) in [11] (at 0.000305 µM, OCI-C5x cells, without rucaparib); 102% (inactive) in [11] (at 0.000305 µM, OCI-P5x cells, with rucaparib 20 µM, 100% = cells with rucaparib alone); 103% (inactive) in test [11] (at 0.000305 µM, OCI-P5x cells, without rucaparib); 122% (inactive) in [11] (at 0.00122 µM, OCI-C5x cells, with rucaparib 10 µM, 100% = cells with rucaparib alone); 119% (inactive) in test [11] (at 0.00122 µM, OCI-C5x cells, without rucaparib). The viability was 107% (inactive) in test [11] (at 0.00122 µM, OCI-P5x cells, with rucaparib 20 µM, 100% = cells with rucaparib alone); 89.9% (active) in [11] (at 0.00122 µM, OCI-P5x cells, without rucaparib); 117% (inactive) in test [11] (at 0.00488 µM, OCI-C5x cells, with rucaparib 10 µM, 100% = cells with rucaparib alone); 114% (inactive) in test [11] (at 0.00488 µM, OCI-C5x cells, without rucaparib); 105% (inactive) in test [11] (at 0.00488 µM, OCI-P5x cells, with rucaparib 20 µM, 100% = cells with rucaparib alone); 91.8% (active) in [11] (at 0.00488 µM, OCI-P5x cells, without rucaparib). Moreover, the viability in test [11] (at 0.0195 µM, OCI-C5x cells, with rucaparib 10 µM, 100% = cells with rucaparib alone) is 125% (inactive); in test [11] (at 0.0195 µM, OCI-C5x cells, without rucaparib), 111% (inactive); in test [11] (at 0.0195 µM, OCI-P5x cells, with rucaparib 20 µM, 100% = cells with rucaparib alone), 98.3% (active); in test [11] (at 0.0195 µM, OCI-P5x cells, without rucaparib) it was 89.5% (active); in test [11] (at 0.0781 µM, OCI-C5x cells, with rucaparib 10 µM, 100% = cells with rucaparib alone) it was 110% (inactive); in test [11] (at 0.0781 µM, OCI-C5x cells, without rucaparib), 112% (inactive). The viability in test [11] (at 0.0781 µM, OCI-P5x cells, with rucaparib 20 µM, 100% = cells with rucaparib alone) is 106% (inactive); in test [11] (at 0.0781 µM, OCI-P5x cells, without rucaparib), 81.9% (active); in test [11] (at 0.313 µM, OCI-C5x cells, with rucaparib 10 µM, 100% = cells with rucaparib alone), 122% (inactive); in [11] (at 0.313 µM, OCI-C5x cells, without rucaparib), 106% (inactive); in test [11] (at 0.313 µM, OCI-P5x cells, with rucaparib 20 µM, 100% = cells with rucaparib alone) it was 97.2% (active); in test [11] (at 0.313 µM, OCI-P5x cells, without rucaparib), 89.8% (active). The viability was 126% (inactive) in test [11] (at 1.25 µM, OCI-C5x cells, with rucaparib 10 µM, 100% = cells with rucaparib alone); 111% (inactive) in test [11] (at 1.25 µM, OCI-C5x cells, without rucaparib); 96.3% (active) in test [11] (at 1.25 µM, OCI-P5x cells, with rucaparib 20 µM, 100% = cells with rucaparib alone); 84.5% (active) in test [11] (at 1.25 µM, OCI-P5x cells, without rucaparib); 114% (inactive) in [11] (at 5 µM, OCI-C5x cells, with rucaparib 10 µM, 100% = cells with rucaparib alone); 120% (inactive) in test [11] (at 5 µM, OCI-C5x cells, without rucaparib). Besides, the viability in test [11] (at 5 µM, OCI-P5x cells, with rucaparib 20 µM, 100% = cells with rucaparib alone) was 89.2% (active); in test [11] (at 5 µM, OCI-P5x cells, without rucaparib), 83.9% (active).

A word on the remaining activity: it is the signal under treatment as a percentage of the control signal. What is called inhibition is the change of the read-out against control, counted positive when it falls. A word on the viability: it is a read-out of living cells in per cent, often relative to untreated cells.
